A short description of experiment [1]: Her2 expression decrease, cell viability multiplex – SKBR3 breast tumor cells, AlphaScreen, ATP viability, primary screen (AID 461;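 active = Her2 level under about 52% in both replicate screens, with viability over 70% of control, limit read from the data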;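 for Her2 level: lower value means less Her2 protein in the cells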;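 for viability: percent of carrier control wells set as 100% viability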). The following applies: SKBR3 Her2 protein level, 18-24 h, measured here: SKBR3 viability, ATP luminescence, at 10 µM. Background: Alpha assays give light when donor and acceptor beads are brought close together.
The target of experiment [2] is Receptor tyrosine-protein kinase erbB-2 (Homo sapiens) (UniProt P04626). The experiment is described as above. The following applies: 18-24 h, at 10 µM, stronger effect = lower value.
Chain of Receptor tyrosine-protein kinase erbB-2 (Homo sapiens) (P04626 whole entry, looked up): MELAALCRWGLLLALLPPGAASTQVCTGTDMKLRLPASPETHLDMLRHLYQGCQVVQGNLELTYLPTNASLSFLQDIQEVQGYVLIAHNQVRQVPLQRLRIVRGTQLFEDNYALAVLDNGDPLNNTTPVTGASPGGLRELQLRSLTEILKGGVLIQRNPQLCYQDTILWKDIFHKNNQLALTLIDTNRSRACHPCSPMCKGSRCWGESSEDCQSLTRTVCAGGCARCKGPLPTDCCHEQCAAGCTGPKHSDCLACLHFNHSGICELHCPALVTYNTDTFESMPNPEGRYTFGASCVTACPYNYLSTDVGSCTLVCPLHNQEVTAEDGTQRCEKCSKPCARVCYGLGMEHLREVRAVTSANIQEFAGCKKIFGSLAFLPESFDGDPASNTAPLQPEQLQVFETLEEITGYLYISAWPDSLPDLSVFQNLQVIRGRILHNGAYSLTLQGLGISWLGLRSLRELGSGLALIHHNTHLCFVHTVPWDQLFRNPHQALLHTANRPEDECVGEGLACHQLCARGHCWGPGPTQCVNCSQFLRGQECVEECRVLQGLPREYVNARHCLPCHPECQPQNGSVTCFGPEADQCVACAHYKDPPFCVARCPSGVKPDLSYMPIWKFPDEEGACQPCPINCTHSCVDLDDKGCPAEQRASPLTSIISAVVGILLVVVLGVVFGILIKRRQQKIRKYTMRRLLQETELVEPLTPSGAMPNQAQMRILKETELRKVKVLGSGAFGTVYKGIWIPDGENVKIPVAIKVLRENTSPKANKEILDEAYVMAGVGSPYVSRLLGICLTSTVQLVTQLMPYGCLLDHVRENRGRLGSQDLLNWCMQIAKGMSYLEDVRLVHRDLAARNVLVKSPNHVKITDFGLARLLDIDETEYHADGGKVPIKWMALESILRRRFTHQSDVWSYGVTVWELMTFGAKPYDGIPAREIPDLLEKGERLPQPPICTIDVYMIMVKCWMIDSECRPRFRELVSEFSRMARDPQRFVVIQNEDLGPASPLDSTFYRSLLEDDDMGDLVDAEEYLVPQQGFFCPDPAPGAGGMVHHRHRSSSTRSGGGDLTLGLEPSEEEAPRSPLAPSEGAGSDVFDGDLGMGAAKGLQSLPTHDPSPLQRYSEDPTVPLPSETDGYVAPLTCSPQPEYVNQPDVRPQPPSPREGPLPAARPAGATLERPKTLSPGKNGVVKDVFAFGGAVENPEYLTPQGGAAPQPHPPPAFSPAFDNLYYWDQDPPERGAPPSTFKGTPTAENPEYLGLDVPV
The nature of experiment [3]: reduced viability of SK-BR-3 breast cancer cells – cell-based, 24 h, human, pilot screen (AID 572;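 active = viability at or below 10% of carrier control in both of two separate runs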;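 note: compound exposure lasted between 18 and 24 h rather than exactly 24 h; 100% = carrier-treated control wells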). The conditions noted are these: SK-BR-3 viability, CellTiter-Glo luminescence, at 10 µM, stronger effect = lower value. For orientation: In ATP-based viability assays light output follows the ATP content of the culture.
Experiment [4] in a line: HUVEC growth inhibition – cell-based, human, primary screen (AID 575;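 active = viability at or below 30% in both replicate assays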;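 note: 100% = median of untreated cell wells with 0.1% DMSO on each plate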). The following applies: HUVEC proliferation, CellTiter-Glo luminescence, 72 h; at 10 µM; stronger effect = lower value.
Experiment [5] is described as follows: H69AR cell proliferation blockers – human, duplicate replicates, primary screen (AID 580).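 Note: 100% = mean luminescence of untreated wells and 0% = no signal.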 The following applies: H69AR lung tumor cells viability, ATP luminescence, 72 h; at 10 µM; stronger effect = lower value.
Experiment [6] can be described thus: MRP1 drug-resistance reversers in H69AR cells – cell-based, doxorubicin co-treatment, pilot screen (AID 601;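 active = viability loss from added drug above about 55%, and viability with drug at most 40%, in both replicates, limit read from the data, passing the limit was not always enough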). The conditions noted are these: CellTiter-Glo, 72 h, at 10 µM; for differential viability (reversal): stronger effect = higher value.
Experiment [7] in a line: yeast transport mutant growth inhibition pilot in 384-well plates, post-Golgi transport modulator project (AID 636; in the data active = inhibition above about 31%). The following applies: absorbance 615 nm, about 18 h, stronger effect = higher value.
Experiment [8] in a line: growth suppression of yeast trafficking mutant, preliminary HTS, modulators of trafficking downstream of Golgi apparatus project, 1536-format plate, OD 615 nm (AID 637; in the data active = inhibition above about 30%). The conditions noted are these: yeast transport mutant growth, absorbance 615 nm, 18 h; stronger effect = higher value.
Experiment [9] in a line: S. cerevisiae growth inhibition in permissive medium (OD615), pilot counter-assay for S. cerevisiae lifespan shortening project, permissive growth control (AID 705;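 active = growth inhibition above 25% in both replicates, a cutoff set 3 SD above the mean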). The conditions noted are these: OD615, 24 h, at 10 µM, stronger effect = higher value.
Experiment [10] in a line: S. cerevisiae growth inhibition in restrictive medium, OD615, pilot screen, restrictive growth control, yeast lifespan reduction project (AID 706;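 active = growth inhibition above a set limit, 3 SD over mean compound inhibition, in both replicates, cut at about 43% in these data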;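 note: modified DeaD lifespan yeast strain shifted to restrictive glucose medium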). The following applies: OD615, 48 h, at 10 µM, stronger effect = higher value.
Experiment [11] is described as follows: doxorubicin toxicity protection in MRP-1 cells – H69AR cells, CellTiter-Glo, duplicate, MRP-1 activator project, pilot screen (AID 807;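 active = viability increase at or above a cutoff of the median across tested compounds plus 3 SD, cut at about 8.5% in these data, passing the limit was not always enough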;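 note: compound pretreatment 18-22 h then 72 h combined with doxorubicin; 0% = doxorubicin alone and 100% = vehicle without doxorubicin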). The following applies: H69AR viability with doxorubicin, CellTiter-Glo luminescence; at 10 µM; stronger effect = higher value.
The nature of experiment [12]: viability of HCT116 without oncogenic beta-catenin – human colon tumor cells, pilot screen (AID 823;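 active = cell viability at or below a set limit in both duplicate runs, the limit being the all-compound median minus 4 SD, cut at about 23% in these data, passing the limit was not always enough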;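 note: 0% = wells killed by 20 µM Hyamine and 100% = untreated DMSO cell wells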). The conditions noted are these: HCT116 beta-catenin knockout viability, CellTiter-Glo, 60 h; at 10 µM; stronger effect = lower value.
A short description of experiment [13]: viability of PTEN-null HCT116 cells – cell-based, HCT116 clonal line, CellTiter-Glo, pilot screen (AID 824;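 active = viability at or below 27.92% in each of two runs, the all-compound median minus 4 SD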;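 note: 0% = 20 µM Hyamine control and 100% = vehicle cell control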). The conditions noted are these: HCT116 PTEN-deleted viability, 60 h, at 10 µM, stronger effect = lower value.
Experiment [14] is described as follows: RAM pathway blockade in budding yeast – dse1pr::URA3 reporter, 5-FOA selection, pilot screen (AID 869;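 active = inhibition over a set limit, the all-compound mean plus 3 SD, in both replicate runs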;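 note: 0% = DMSO wells with no growth and 100% = 10 µM 1-NA-PP1 with full growth; RAM network block rescues cells from 5-FOA so hits raise OD615 growth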). The conditions noted are these: S. cerevisiae dse1pr::URA3 5-FOA growth, OD615, 2 d; at 10 µM; stronger effect = higher value; strain carries analog-sensitive mutant Cbk1 kinase.
A short description of experiment [15]: RAM signaling pathway blockade in yeast – S. cerevisiae, Pdr1DBD-CYC8 efflux-inhibited sensitized strain, primary screen (AID 1298;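 active = RAM network inhibition above 8.4% in each of two replicates, 3 SD over the compound average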;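 note: 0% = DMSO untreated cells without growth and 100% = 10 µM 1-NA-PP1 full growth; higher means more yeast growth rescued from 5-FOA killing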). The conditions noted are these: S. cerevisiae cbk1-as DSE1-URA3 strain, 5-FOA growth OD615, 2 d; at 50 µM; stronger effect = higher value.
The mark [16] stands for this setting: H69AR cells + 2 uM doxorubicin, measured here: viability with 2 uM doxorubicin, stronger effect = lower value.
Setting [17] is: H69AR cells, compound alone cytotoxicity.

The values that follow come from PubChem BioAssay.

Results filed as inconclusive are left out. Calls of active or inactive are those of the source.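 Rule for the calls, unless noted: active = viability at or under a set limit in both replicates, limit being median viability minus 3 SD (cut at about 48% in these data, passing the limit was not always enough); inconclusive = at or under the limit in just one replicate; inactive = at or above the limit in both replicates.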

In the case of `Cc1noc(C)c1S(=O)(=O)N1CCN(Cc2ccc3c(c2)OCO3)CC1`, the viability in experiment [1] is 82.5%; in experiment [3], 82.5% (inactive); in experiment [4] it was 96.7% (inactive); in experiment [5], 95.4% (inactive); in experiment [6] (setting [16]), 85.7%; in experiment [6] (setting [17]) it was 95.4%. The viability is 95.3% (inactive) in experiment [12] and 98% (inactive) in experiment [13]. Moreover, in experiment [2], the Her2 level was 105% (inactive). Moreover, the differential viability (reversal) in [6] (H69AR cells + 2 uM doxorubicin) was 9.66% (inactive). In addition, the results for the inhibition in [7], in [8] and in [14] were -0.93% (inactive), 0% (inactive) and 0.725% (inactive), respectively. The growth inhibition in experiment [9] was -5.76% (inactive); in experiment [10], 7.12% (inactive). Further, the viability increase in experiment [11] is -0.42% (inactive). In addition, in [15], the RAM network inhibition was 8.84% (inactive).

In the case of `CN(Cc1ccccc1)S(=O)(=O)c1ccc(S(=O)(=O)N2CCN(CCC#N)CC2)cc1`, the viability in [1] was 91%; in [3], 91% (inactive); in [4], 92.4% (inactive); in [5], 77.2% (inactive); in experiment [6] (setting [16]), 61.8%; in experiment [6] (setting [17]) it was 77.2%. Also, the viability in [12] was 96.9% (inactive); in [13], 92.3% (inactive). Further, the Her2 level in experiment [2] was 116% (inactive). The differential viability (reversal) in experiment [6] (H69AR cells + 2 uM doxorubicin) was 15.4% (inactive). In addition, the inhibition in experiment [7] was -4.23% (inactive); in experiment [8], -7.17% (inactive); in [14], 0.725% (inactive). Further, the growth inhibition is -12% (inactive) in experiment [9] and -4.41% (inactive) in experiment [10]. For the same compound, the viability increase in experiment [11] is -8.59% (inactive). Also, the RAM network inhibition in experiment [15] was 4.91% (inactive).

As for `CCOC(=O)/C=C1\CC(=O)Nc2nonc2N1`, the viability in experiment [1] was 112%; in experiment [3] it was 112% (inactive); in [4], 109% (inactive); in experiment [5], 105% (inactive); in experiment [6] (setting [16]), 95.7%; in [6] (setting [17]), 105%. Besides, the viability is 97.5% (inactive) in experiment [12] and 95.3% (inactive) in experiment [13]. Also, in experiment [2], the Her2 level was 92.5% (inactive). The differential viability (reversal) in [6] (H69AR cells + 2 uM doxorubicin) is 9.69% (inactive). Moreover, the values for the inhibition in experiment [7], in [8] and in experiment [14] were -1.73% (inactive), 0.97% (inactive) and 0.615% (inactive), respectively. The growth inhibition in experiment [9] is 0.64% (inactive); in [10], 9.22% (inactive). Further, the viability increase in [11] is -2.08% (inactive). Besides, the RAM network inhibition in experiment [15] was 1.93% (inactive).

For `O=C(NC(=O)c1cccc(F)c1)OC[C@@H]1CCCN2CCCC[C@H]12`, the viability in experiment [1] is 102%; in experiment [3], 102% (inactive); in experiment [4], 110% (inactive); in experiment [5], 96.5% (inactive); in experiment [6] (setting [16]) it was 95.9%; in [6] (setting [17]), 96.5%. The viability in [12] was 99.4% (inactive); in experiment [13], 96.3% (inactive). Also, the Her2 level in experiment [2] was 111% (inactive). Further, the differential viability (reversal) in [6] (H69AR cells + 2 uM doxorubicin) is 0.59% (inactive). Moreover, the inhibition in experiment [7] was -6% (inactive); in [8], 1.48% (inactive); in [14], 0.89% (inactive). Also, the values for the growth inhibition in experiment [9] and in experiment [10] were 1.28% (inactive) and -9.63% (inactive), respectively. The viability increase in experiment [11] was -0.15% (inactive). For the same compound, the RAM network inhibition in experiment [15] was 9.99% (inactive).

With `COc1ccc(-c2nc(CSCC(=O)N3CCc4ccccc4C3)c(C)o2)cc1OC`, the viability in experiment [1] was 88.5%; in experiment [3] it was 88.5% (inactive); in [4], 93.8% (inactive); in experiment [5], 92.6% (inactive); in experiment [6] (setting [16]) it was 92.4%; in experiment [6] (setting [17]) it was 92.6%. The viability in experiment [12] is 93.9% (inactive); in experiment [13] it was 89.8% (inactive). For the same compound, the Her2 level in experiment [2] was 69.5% (inactive). For the same compound, in experiment [6] (H69AR cells + 2 uM doxorubicin), the differential viability (reversal) was 0.215% (inactive). The inhibition was -0.38% (inactive) in experiment [7], -0.5% (inactive) in [8] and -0.395% (inactive) in experiment [14]. Moreover, the growth inhibition in experiment [9] is 13.3% (inactive); in experiment [10] it was 33.4% (inactive). Also, the viability increase in experiment [11] was -3.15% (inactive). Also, the RAM network inhibition in experiment [15] was 3.92% (inactive).

In general, viability refers to a read-out of living cells in per cent, often relative to untreated cells. What is called inhibition is the drop in the measured response relative to a control, in per cent.
